Test results: the supplement of paper PMC10720658
Structures can show the parent of a compound that is named as a salt. ± gives the standard deviation of the averaged measurements.

tested on: AEK1 (Tb927.3.2440); test: percent reduction in TR-FRET probe signal relative to DMSO control; higher = stronger displacement of ATP-site probe (binding); details: 1 µM; incubation time 1 h

Row | SMILES | percent reduction in TR-FRET probe signal [%]
1 | COc1cc2ncnc(Nc3cccc(Cl)c3)c2cc1OC [AG-1478 (Tyrphostin AG-1478)] | 0.453 ± 6.3
2 | NC(=O)Nc1sc(-c2ccc(F)cc2)cc1C(N)=O | 10.6 ± 8.8
3 | C[C@@H]1COC(Nc2ccc3ncnc(Nc4ccc(OCc5nccs5)c(Cl)c4)c3c2)=N1 [Varlitinib] | 11.3 ± 2.9
4 | Cc1[nH]c(/C=C2\C(=O)Nc3ccc(S(=O)(=O)Cc4c(Cl)cccc4Cl)cc32)c(C)c1C(=O)N1CCC[C@@H]1CN1CCCC1 | -5.64 ± 15
5 | CCC(=O)Nc1cccc(Oc2nc(Nc3ccc(N4CCN(C)CC4)cc3OC)ncc2Cl)c1 | -15.7 ± 6.4
6 | Nc1nc(N)c(N=O)c(OCC2CCCCC2)n1 | -2.92 ± 9
7 | O=C(NC1CCNCC1)c1n[nH]cc1NC(=O)c1c(Cl)cccc1Cl | -2.75 ± 9.5
8 | CCCCCCCCCCCCCCCCOP(=O)([O-])OCC[N+](C)(C)C [Miltefosine] | 4.96 ± 18
9 | Cc1ccc(F)c(NC(=O)Nc2ccc(-c3cccc4[nH]nc(N)c34)cc2)c1 [Linifanib (ABT-869)] | 1.08 ± 12
10 | Cc1ccc(-n2nc(C(C)(C)C)cc2NC(=O)Nc2ccc(OCCN3CCOCC3)c3ccccc23)cc1 [BIRB 796 (Doramapimod)] | 1.12 ± 5.4
11 | CC(C)Nc1cc(-c2c[nH]c(C(=O)N[C@H](CO)c3cccc(Cl)c3)c2)c(Cl)cn1 | 0.153 ± 2.1
12 | Cc1ccc(Nc2nccc(N(C)c3ccc4c(C)n(C)nc4c3)n2)cc1S(N)(=O)=O [Pazopanib HCl] | 3.07 ± 12
13 | CN(C)CCCn1cc(C2=C(c3c[nH]c4ccccc34)C(=O)NC2=O)c2ccccc21 | 8.74 ± 7.2
14 | CNC(=O)c1c(F)cccc1Nc1nc(Nc2cc3c(cc2OC)CCN3C(=O)CN(C)C)nc2[nH]ccc12 | -0.577 ± 11
15 | CNC(=O)c1cc(Oc2ccc3nc(N[C@@H]4CCCC[C@H]4O)sc3c2)ccn1 | -6.41 ± 1.1
16 | CS(=O)(=O)c1ccc(-c2cnc(N)c(C(=O)Nc3ccccc3)n2)cc1 | 5.23 ± 4.7
17 | CS(=O)(=O)CCNCc1ccc(-c2ccc3ncnc(Nc4ccc(OCc5cccc(F)c5)c(Cl)c4)c3c2)o1.Cc1ccc(S(=O)(=O)O)cc1.Cc1ccc(S(=O)(=O)O)cc1 | 19.5 ± 21
18 | CN1CCN(c2ccc3nc(-c4c(N)c5c(F)cccc5[nH]c4=O)[nH]c3c2)CC1 [Dovitinib (TKI-258, CHIR-258)] | 16.9 ± 16
19 | COCC(=O)NC/C=C/c1ccc2ncnc(Nc3ccc(Oc4ccc(C)nc4)c(C)c3)c2c1 | 3.65 ± 5.5

Row | SMILES | percent reduction in TR-FRET probe signal [%]
20 | CN1CCN(c2nc(C3=C(c4c[nH]c5ccccc45)C(=O)NC3=O)c3ccccc3n2)CC1 [Sotrastaurin] | -7.1 ± 1.4
21 | Nc1ccc(C(=O)Nc2cccc(-c3nc(N4CCOCC4)c4oc5ncccc5c4n3)c2)cn1 | -7.4 ± 3
22 | CCCCCCCCCCCCCCCCCCOP(=O)([O-])OC1CC[N+](C)(C)CC1 [Perifosine (KRX-0401)] | -18.1 ± 6.6
23 | CC(C)(C)NS(=O)(=O)c1cncc(-c2cc(F)c3nc(N)nn3c2)c1 | -7.77 ± 4.5
24 | O=C1NC(=O)[C@@H](c2cn3c4c(cccc24)CCC3)[C@@H]1c1c[nH]c2ccccc12 [Tivantinib (ARQ 197)] | 5.86 ± 12
25 | CCN1/C(=C/C(C)=O)Sc2ccc(OC)cc21 | 2.44 ± 5.9
26 | NC(=O)c1ccc(N(C(N)=O)c2c(F)cccc2F)nc1-c1ccc(F)cc1F | -4.77 ± 9.4
27 | O=C1Nc2cc(Br)ccc2/C1=C1/Nc2ccccc2/C1=N\O | 2.19 ± 11
28 | N#Cc1c(Oc2ccc(F)c(NC(=O)Cc3cccc(C(F)(F)F)c3)c2)ccc2nc(NC(=O)C3CC3)sc12 | 1.05 ± 9.1
29 | CS(=O)c1ccc(-c2nc(-c3ccc(F)cc3)c(-c3ccncc3)[nH]2)cc1 (configuration not stated) | -6.83 ± 8.7
30 | Cc1cnc(Nc2ccc(N3CCN(C)CC3)cc2)nc1Nc1cccc(S(=O)(=O)NC(C)(C)C)c1 | 5.49 ± 1.9
31 | CN1CCCN(C(=O)c2cccc(-c3ccc(/C=C4/C(=O)Nc5ccc(Cl)cc54)o3)c2)CC1.Cl | -0.203 ± 9.8
32 | CNC(=O)c1cc(Oc2ccc(NC(=O)Nc3cc(C(C)(C)C)nn3-c3ccc4ncccc4c3)c(F)c2)ccn1 [DCC-2036 (Rebastinib)] | 21.5 ± 15
33 | CN1CCC(CNc2ccc3ncc(-c4cccc(OC(F)(F)F)c4)n3n2)CC1 [SGI-1776 free base] | 30 ± 15
34 | C[C@@H]1COCCN1c1cc(C2(S(C)(=O)=O)CC2)nc(-c2cccc3[nH]ccc23)n1 | 0.253 ± 7.1
35 | Cc1nc(NC(=O)N2CCC[C@H]2C(N)=O)sc1-c1ccnc(C(C)(C)C(F)(F)F)c1 | 0.68 ± 7.1
36 | COc1cc(F)c(F)c(Nc2ccc(I)cc2F)c1NS(=O)(=O)C1(C[C@H](O)CO)CC1 [Refametinib (RDEA119, Bay 86-9766)] | -1.27 ± 14
37 | COc1cc2c(Nc3ccc(NC(=O)c4ccccc4)cc3)ncnc2cc1OCCCN1CCOCC1 | 4.13 ± 16
